Several values for one entry are separate records, joined by “and”; a condition that tells them apart may be missing. Equal entries are not always repeated. A structure can be active in one record and inactive in another. Activity calls are given as the source filed them. The calls were made as follows: active = hit-call score of the fitted dose curve at least 0.9, where 1 is the maximum; inactive = score below 0.9.
Test: ATG_CMV_CIS: Attagene CIS-FACTORIAL HepG2 Assay for human CMV (Internal Marker) (AID 2282928);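 also: endpoint acts as a background internal control marker rather than a target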
Conditions: HepG2 CMV promoter reporter, transcription factor profiling; actives raise or lower the signal
Method: ATG_CIS is a cell-based, multiplexed-readout assay that uses HepG2, a human liver cell line, with measurements taken at 24 hours after chemical dosing in a 24-well plate.ATG_CMV_CIS is one of 52 assay component(s) measured or calculated from the ATG_CIS assay. It is designed to make measurements of mRNA induction, a form of inducible reporter, as detected with fluorescence intensity signals by Reverse transcription polymerase chain reaction (RT-PCR) and Capillary electrophoresis technology.Data from the assay component ATG_CMV_CIS was analyzed into 1 assay endpoint. This assay endpoint, ATG_CMV_CIS, was analyzed with bidirectional fitting relative to DMSO as the negative control and baseline of activity. Using a type of inducible reporter, measures of mRNA for gain or loss-of-signal activity can be used to understand the background control at the transcription factor-level as they relate to the gene . Furthermore, this assay endpoint can be referred to as a secondary readout, because this assay has produced multiple assay endpoints where this one serves a background control function. To generalize the intended target to other relatable targets, this assay endpoint is annotated to the background measurement intended target family, where the subfamily is internal marker.
Human liver HepG2 cells are transiently transfected with multiple reporter transcription units (MRTUs) in 6-well plates using FuGene 6 reagent (Roche; 3 ml FuGene/1 mg DNA). The MRTU constructs are regulated by a cis-regulating element (promoter). […] A major difference between the CIS and TRANS system is that in CIS activities of endogenous TFs are measured, whereas the TRANS assay evaluates changes in activities of exogenous, chimeric NR-Gal4 proteins. […] At the end of 24 hour incubation, total RNA was isolated using TriZol reagent (Invitrogen). The isolated RNA is then reverse-transcribed using oligo(dT) primer and Mo-MLV reverse transcriptase (Invitrogen) with DNAse I (Ambion) treatment for 30 min. The one-tenth of the produced cDNA was amplified by PCR using Taq DNA polymerase (Invitrogen) and two reporter sequence-specific primers. The PCR products were fluorescently labeled by primer extension with 6-arboxyfluorescein (6-FAM) 5'-labeled reporter sequence-specific primer (2 min at 95 C, 20 s at 68 C and 10 min at 72 C) and these products were digested with 5U of HpaI (New England Biolabs) for 2h at 37 C. The fragments were purified using Qiaquick PCR columns (Qiagen), analyzed on an ABI 3130xL genetic analyzer (Applied Biosystems) with peak positions identified by using a set of X-rhodamine (ROX)-labeled MapMarker1000 molecular weight standards (BioVentures). The raw capillary electrophoresis data was processed using Attagraph software (Attagene).

Compound | outcome | AC50
CCCCCCCCc1ccc(O)cc1 | inactive | –
Oc1cccc2cccnc12 | inactive | 139 µM (active)
CC(C)(C)CC(C)(C)c1ccc(O)cc1 | inactive | 17.1 µM (active) and 18 µM (active)
Cl/C=C\C[N+]12CN3CN(CN(C3)C1)C2 | – | 170 µM (active)
COP(=O)(OC)O/C(=C\Cl)c1cc(Cl)c(Cl)cc1Cl | inactive | –
N#Cc1ccccn1 | inactive | –
C[C@H]1CCCC(=O)CCC/C=C/c2cc(O)cc(O)c2C(=O)O1 | – | 31.1 µM (active)
CNC | inactive | –
C=CC#N | inactive | –
CC1(C)Cc2cccc(O)c2O1 | inactive | –
C(=NC1CCCCC1)=NC1CCCCC1 | inactive | –
C=C(C)C(=O)[O][Sn]([CH2]CCC)([CH2]CCC)[CH2]CCC | – | 0.288 µM (active)
ClC(Cl)=C(Cl)C(Cl)=C(Cl)Cl | inactive | –
CCc1ccccc1N | inactive | –
C=CC(=O)OCCCCCC(C)C | inactive | –
CCNc1nc(NC(C)(C)C)nc(SC)n1 | – | 65.6 µM (active)
ClC1=C(Cl)[C@]2(Cl)[C@H]3[C@H]([C@H]4C=C[C@H]3C4)[C@@]1(Cl)C2(Cl)Cl | inactive | –
O=S(=O)(c1ccc(Cl)cc1)c1ccc(Cl)cc1 | – | 16.5 µM (active)
ClCc1ccccn1 | inactive | –

Compound | outcome | AC50
C[C@H]1O[C@@H](O[C@H]2[C@@H](O)C[C@H](O[C@H]3[C@@H](O)C[C@H](O[C@H]4CC[C@@]5(C)[C@H](CC[C@@H]6[C@@H]5CC[C@]5(C)[C@@H](C7=CC(=O)OC7)CC[C@]65O)C4)O[C@@H]3C)O[C@@H]2C)C[C@H](O)[C@@H]1O | inactive | –
CCc1ccccc1C | inactive | –
C=C(C)C#N | inactive | –
CC(=O)C(Cl)C(=O)N(C)C (stereo not given) | inactive | –
O=C(O)C(F)(F)C(F)(F)C(F)(F)C(F)(F)C(F)(F)C(F)(F)F | inactive | –
COc1cccc(C=O)c1 | inactive | –
COP(=O)(OC)OC | inactive | –
O=C1C(Cl)=C(Cl)C(=O)c2ccccc21 | inactive | –
CCCCC(CC)CO[N+](=O)[O-] (stereo not given) | inactive | –
O=C(Cl)c1ccc(Cl)cc1 | inactive | –
CCOC(=O)CP(=O)(OCC)OCC | inactive | –
Cl/C=C/Cl | inactive | –
CC1(C)CCC(Cc2ccc(Cl)cc2)C1(O)Cn1cncn1 (stereo not given) | inactive | –
C[C@]12CCC(=O)C[C@@H]1CC[C@@H]1[C@@H]2CC[C@]2(C)[C@@H](O)CC[C@@H]12 | inactive | 52.1 µM (active)
CCOP(=S)(OCC)SCSP(=S)(OCC)OCC | inactive | –
O=[N+]([O-])c1ccc2c3c(cccc13)CC2 | inactive | –
CCCCP(CCCC)CCCC | inactive | –
N#CCCO | inactive | –

From PubChem BioAssay (EPA / NIEHS)
